# Assay results reported in PubChem BioAssay AID2235 (The Scripps Research Institute Molecular Screening Center, 2010).
# Hit rate of the full screen: of about 320,000 compounds, about 2,800 (0.88%) were called active.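 Rule for the calls: active = inhibition above the mean inhibition of all tested compounds plus 3 SD, computed separately for each screening campaign (cut at about 15% in these data); inactive = the rest.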 The entries come from a sample that favours actives as a whole.
# Molecular target: Serine/threonine-protein phosphatase PP1-alpha catalytic subunit (Homo sapiens) (UniProt P62136)
# Sequence (P62136 whole entry, looked up): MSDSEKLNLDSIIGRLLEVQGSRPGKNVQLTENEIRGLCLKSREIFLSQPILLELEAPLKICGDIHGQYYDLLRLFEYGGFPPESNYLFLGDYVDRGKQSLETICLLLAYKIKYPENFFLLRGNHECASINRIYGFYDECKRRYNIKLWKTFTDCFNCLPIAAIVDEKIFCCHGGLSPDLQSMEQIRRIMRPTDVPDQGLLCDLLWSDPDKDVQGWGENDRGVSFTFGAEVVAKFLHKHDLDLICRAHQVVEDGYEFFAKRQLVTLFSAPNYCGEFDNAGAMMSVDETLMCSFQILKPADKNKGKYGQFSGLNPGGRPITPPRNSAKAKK
# Assay: inhibition of human PP1 catalytic subunit – biochemical, fluorescence, OMFP substrate, single point, counter-screen for PP5 inhibitor project, primary screen (AID 2235)
# Conditions: purified PP1alpha, at 6.7 µM, active compounds read high
row,SMILES,inhibition
1,C#CCOCCOCCOCCNc1nc(N2CCN(C(=O)Cn3cc(CCCCN)nn3)CC2)nc(N2CCN(C(=O)[C@H](CCCCN)n3cc(CCC(=O)O)nn3)CC2)n1,-0.58% (inactive)
2,COc1ccc(C2C(C(C)=O)=C(O)C(=O)N2CCc2c[nH]c3ccccc23)cc1 (stereo not drawn),18.3% (active)
3,COc1ccc(-c2nn(-c3ccccc3)cc2/C=C\C(=O)Nc2ccc(C(=O)O)cc2)cc1,23.8% (active)
4,Cc1nccc(-c2ccc(-n3c(C)ccc3C)cc2)n1,-1.67% (inactive)
5,CCN(CCNC(=O)C1=C(C)C(=O)OC12CCC(C)CC2)c1ccccc1 (stereo not drawn),-1.92% (inactive)
6,Cc1nn(-c2ncc(C(F)(F)F)cc2Cl)c(=O)n1-c1ccccc1,-0.83% (inactive)
7,COC(=O)CCCC1=CC2=C(c3ccccc3)C(=O)C(C)(OC(=O)C3CCCC3)C(=O)C2=CN1c1ccc(OC)cc1 (stereo not drawn),-4.53% (inactive)
8,Cc1cc(C)nc(-n2ncc3c2CC(c2ccc(C(C)C)cc2)CC3=O)n1 (stereo not drawn),15.3% (active)
9,c1ccc(-c2cc(-c3ccccc3)[nH]n2)cc1,2.76% (inactive)
10,COc1ccc(NC(=O)CNC(=O)Cc2ccccc2)cc1OC,-3.57% (inactive)
11,Cc1ccc(NC(=O)/C(=C/c2ccc([N+](=O)[O-])cc2)NC(=O)c2ccccc2)cc1,1.49% (inactive)
12,Cc1cccc2cc(CN(Cc3cccs3)C(=S)NCc3ccco3)c(=O)[nH]c12,16.9% (active)
13,COC(=O)Cn1cc(/C=C/[N+](=O)[O-])c2ccccc21,-3.58% (inactive)
14,CC(C)Cn1c(N)c(C(=O)COC(=O)CN2C(=O)C3CC=CCC3C2=O)c(=O)n(C)c1=O (stereo not drawn),-0.85% (inactive)
15,O=C(c1ccccc1)N1N=C(c2ccccc2O)CC1c1ccc(Br)cc1 (stereo not drawn),6.46% (inactive)
16,CCOC(=O)C1=C(O)/C(=C/c2ccc(OCC(=O)Nc3ccc(C)cc3)cc2)N=C1C,15.1% (inactive)
17,O=C1N=C2SCCN2/C1=C\c1c(Cl)cccc1Cl,15.4% (active)
18,CCOc1ccc(/C=C/C(=O)OCC(=O)c2ccccc2OC)cc1OC,23.7% (active)
19,CN(C(=O)COC(=O)c1nc(Cl)ccc1Cl)C1CCS(=O)(=O)C1 (stereo not drawn),-2.63% (inactive)
20,CCC(c1nnnn1Cc1ccco1)N(CCc1ccccc1)Cc1cc2cccc(C)c2[nH]c1=O (stereo not drawn),7.62% (inactive)

row,SMILES,inhibition
1,CC(=O)Nc1ccc(NC(=O)CSc2nnc(COc3ccccc3C)n2CC2CCCO2)cc1 (stereo not drawn),16.9% (active)
2,COc1ccccc1NS(=O)(=O)N(C)C,6.89% (inactive)
3,CCCN(CC(=O)Nc1ccc(OC)c(OC)c1)CC(=O)Nc1ccc(F)c(F)c1F,-0.52% (inactive)
4,COc1ccc(C(C(=O)NC2CCCCC2)N(C(=O)Cc2c[nH]c3ccccc23)c2ccccc2)cc1OC (stereo not drawn),2.63% (inactive)
5,O=C(/C=C/c1cccc([N+](=O)[O-])c1)N1CCN(Cc2ccccc2)CC1,1.31% (inactive)
6,NNC(=O)c1cnn(-c2ccccc2)c1C(F)(F)F,0.34% (inactive)
7,COc1ccc(NC(=O)CSc2nnc(-c3ccccc3F)n2C2CC2)cc1S(N)(=O)=O,-2.33% (inactive)
8,O=C(O)C(c1ccccc1)N1C(=O)/C(=C\c2ccc(-c3cccc(Cl)c3)o2)SC1=S (stereo not drawn),18.4% (active)
9,CCn1c(SCC(=O)Nc2ccc(Br)cc2)nc2sc3c(c2c1=O)CCN(C)C3,3.91% (inactive)
10,CC(Oc1ccc2ccccc2c1)C(=O)NNC(=S)NC(=O)c1ccco1 (stereo not drawn),0.47% (inactive)
11,CCOC(=O)C1=C(CCc2ccccc2)NC(=O)NC1c1ccc2ccccc2c1 (stereo not drawn),9.37% (inactive)
12,CC(=O)Oc1ccccc1C1=NN(C(C)=O)C(c2ccccc2)C1 (stereo not drawn),-2.36% (inactive)
13,C#CCCCc1nc2ccccc2c(=O)n1N,-2.85% (inactive)
14,Cc1cc(C)c(C(N)=O)c(Cl)n1,-1.75% (inactive)
15,CC(=O)Oc1cc2c(C(=O)NCCN3CCOCC3)c(C)oc2c2ccccc12,-0.6% (inactive)
16,COc1ccc(C(=O)Nc2ncc3c(n2)-c2ccccc2CC3)cc1,-1.56% (inactive)
17,CCOc1ccc(NC(=O)CCNC(=O)c2ccc(Br)cc2)cc1,1.21% (inactive)
18,Cc1ccc(N2C(=O)C3C4C=CC(CC4)C3C2=O)cc1Br (stereo not drawn),-2.3% (inactive)
19,CCc1ccc(Nc2n[n+](-c3ccccc3)c(-c3cccc(Cl)c3Cl)s2)cc1,14.2% (inactive)
20,CCCCN(CCCC)CCC(O)c1cc2c(Cl)cc(Cl)cc2c2cc(C(F)(F)F)ccc12 (stereo not drawn),17% (active)

row,SMILES,inhibition
1,COc1ccccc1C(=O)NC(=O)COC(=O)C1CC1,-1.39% (inactive)
2,O=Cc1c(Cl)cccc1Cl,-3.41% (inactive)
3,CC(=O)[C@@]12O[C@@H]1C[C@H]1[C@@H]3CC[C@H]4C[C@@H](O)CC[C@]4(C)[C@H]3CC[C@@]12C,0.47% (inactive)
4,CC(C)OC(=O)c1cc(NC(=O)C2C3CCC(O3)C2C(=O)O)cc(C(=O)OC(C)C)c1 (stereo not drawn),48.8% (active)
5,COCCCn1c(SCC(=O)Nc2oc(C)c3c(C)n[nH]c(=O)c23)nc2sc3c(c2c1=O)CCC3,-2.04% (inactive)
6,CC(C)(C)OC(=O)N1CCC(NC(=O)c2[nH]cnc2C(=O)N[C@@H](Cc2ccccc2)C(=O)OCc2ccccc2)CC1,5.67% (inactive)
7,COc1cccc(C2Nc3cccc4cccc(c34)N2)c1,3.61% (inactive)
8,CC(C)CCSc1ncnc2c1oc1nc3c(cc12)COC(C)(C)C3,-3.04% (inactive)
9,CC(C)(C)NC(=O)Cn1c(SCC(=O)Nc2nccs2)nc2ccccc21,-0.87% (inactive)
10,CCCCCN(C(=O)NC(=O)Nc1cccc(C)c1C)S(C)(=O)=O,4.61% (inactive)
11,O=C(NNC(=O)c1cc2c(s1)CCCC2)c1ccccc1,-3.37% (inactive)
12,O=[N+]([O-])c1ccccc1/C=N/n1c(COc2ccccc2)n[nH]c1=S,19.8% (active)
13,CCc1sc(C(=O)N2CCN(CC(=O)Nc3cccc(F)c3)CC2)cc1C,-1.08% (inactive)
14,COc1cc(S(=O)(=O)N2CCOCC2)ccc1NC(=O)COc1ccc(N(C)S(=O)(=O)c2ccc(C)cc2)cc1,5.5% (inactive)
15,C#CCOCCOCCOCCNc1nc(N2CCN(C(=O)CCCCCCCCCCNC(=O)[C@H](CCCCN)n3cc(C)nn3)CC2)nc(N2CCN(C(=O)CCCCCCCCCCNC(=O)[C@H](CO)n3cc(CCCSC)nn3)CC2)n1,64.8% (active)
16,CCCCn1c(SCC(=O)N2CCCC2=O)nc2cc(S(N)(=O)=O)ccc21,2.2% (inactive)
17,CC(C)c1cc(C(N)=O)c(NC(=O)c2cccc(COc3ccc(Br)cc3)c2)s1,6.73% (inactive)
18,Cc1ccc2nc(SCC(=O)Nc3cccc4ccccc34)nc(=O)n2c1,-4.71% (inactive)
